Compounds with a hit are over-represented: about 19% of the library has one in this group of screens.
TDP1 cell noCPT: qHTS for Inhibitors of human tyrosyl-DNA phosphodiesterase 1 (TDP1): qHTS in cells in absence of CPT; DT40 Tdp1-/- hTDP1 cells, no CPT, ATP luminescence, 48 h; Potency, µM (top dose mostly 46.2 µM), for the others: at the highest dose activity change, negative = growth inhibition, usual class: inhibitors; 420,000 tested, 15% active; AID 686978, 2013; note: potency is the fitted concentration of half-maximal effect; nearly all actives have a fitted effect of over 55% in size
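Stably hTDP1-transfected Tdp1-null chicken DT40 cells were treated with library compounds minus camptothecin and grown for at least 48 hr at 37 °C, after which cellular ATP was quantified by luminescence.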
HT1080-NT tox: kills 2HG-producing HT-1080-NT fibrosarcoma cells; AID 686970; Potency, µM (doses to about 46.1 µM), for the others: at the top dose activity, negative = less viability, most hits filed as cytotoxic; 360,000 tested, 1.6% active; HT-1080-NT fibrosarcoma viability, CellTiter-Glo ATP luminescence, 48 h;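 note: NT is the 2HG producing partner of a matched IDH1 knockdown line; potency is the fitted concentration of half-maximal effect; 0% = DMSO-treated cells and -100% = media-only wells without cells; nearly all actives have a fitted effect of over 55% in size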
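750 cells/well, RPMI + 5% FBS; 2 h settle, compound pin-transfer, 48 h at 37 degrees C. CellTiter-Glo 10 min RT, luminescence. Normalized to DMSO and media-only wells.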
HT1080 IDH1KD tx: HT-1080 IDH1 knockdown cell toxicity (counter line); HT-1080 IDH1 knockdown viability, ATP luminescence, 48 h; Potency, µM (doses to about 46.1 µM), for inactives: at the highest dose activity, negative = toxicity, most hits filed as cytotoxic; 360,000 tested, 2% active; AID 686971;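 note: potency is the fitted concentration of half-maximal effect; 0% = DMSO wells and -100% = cell-free medium wells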
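% activity derives from luminescence (CellTiter-Glo), normalised to DMSO and no-cell wells. HT-1080-IDH1KD cells, 750/well, had 48 h compound exposure at 37 °C.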
TDP1 cell CPT: growth inhibition of DT40 Tdp1-/-;hTDP1 cells with camptothecin (screen for TDP1 inhibitors). Potency, µM (top dose mostly 46.2 µM), for the others: at the highest dose activity change, negative = growth inhibition, usual class: inhibitors. 420,000 tested, 12% active. AID 686979. chicken DT40 Tdp1-/-;hTDP1 cells + 20 nM CPT, ATP luminescence, 48 h; note: potency is the fitted concentration of half-maximal effect; nearly all actives have a fitted effect of over 55% in size
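Chicken DT40 Tdp1-/- cells stably complemented with human TDP1 were seeded at 400 cells/well in medium containing 20 nM camptothecin, exposed to pin-transferred compounds, and grown at 37 °C for at least 48 hr. Viability was read as ATP luminescence.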
IL1B secr inh: inflammasome signaling inhibition, IL-1 beta readout; activity change, % at 57.5 µM; AID 743279; 360,000 tested, 4.7% active; THP-1 LPS/ATP IL-1B secretion, AlphaLISA, 16 h; stronger effect = lower value; in the data active = activity change below about -50%; inconclusive = mostly about -30% to -49%
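THP-1 cells pretreated 1 hr with compounds (up to 57.5 uM final), then stimulated with LPS (250 ng/mL final) plus ATP (1.25 mM final); secreted IL-1B measured by AlphaLISA after 16 hr, decreased signal indicating inhibition.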
Numbers without * were called inactive; [ ] = dose if it differs, or a comment. Unless noted, calls come from the whole dose curve; as a rule, active = well fitted curve in the direction sought with a large enough effect; inconclusive = small, poorly fitted or top-dose-only effect, or another doubt; inactive = no such curve, though single readings can be large; an effect the other way counts as inactive or inconclusive. Unless noted, % is set by controls: 0 for no effect and ±100 for the full control effect.

`COc1ccc(C)cc1NC(=O)c1nnn(Cc2cccc(Br)c2)c1N` gave TDP1 cell noCPT -23% and TDP1 cell CPT -23%.
N#Cc1cnc(NCc2ccc(Cl)cc2Cl)nc1 was read as TDP1 cell noCPT 3%, HT1080-NT tox -2%, HT1080 IDH1KD tx 0%, TDP1 cell CPT 4% and IL1B secr inh 8.
For COc1cccc2cc(-c3nnc(Nc4c(F)cccc4F)s3)c(=O)oc12 the results were TDP1 cell noCPT 3% and TDP1 cell CPT 1%.
For O=C(NCCC1=CCCCC1)c1ccc2c(c1)N(Cc1ccc(F)cc1)C(=O)c1ccccc1S2(=O)=O the results were TDP1 cell noCPT 7.3µM* and TDP1 cell CPT 21µM*.
`O=C(Nc1cc(Cl)cc(Cl)c1)c1cnn2c1NC(=C1CC1)C=C2C(F)F` gave TDP1 cell noCPT -19% and TDP1 cell CPT -25%.
For CC(=O)N1CCN(c2ccccc2NC(=O)c2ccc(Br)o2)CC1 the results were TDP1 cell noCPT -20%, HT1080-NT tox 17%, HT1080 IDH1KD tx 26%, TDP1 cell CPT inconclusive and IL1B secr inh inactive.
Screening CC(=O)Nc1nonc1-c1nnc(SCC(=O)Nc2cccc(C)c2C)n1-c1ccccc1 returned TDP1 cell noCPT 26µM* and TDP1 cell CPT 23µM*.
For CCc1ccc(Oc2c(C(F)(F)F)oc3c(CN4CCN(C)CC4)c(O)ccc3c2=O)cc1 the results were TDP1 cell noCPT 26µM* and TDP1 cell CPT inconclusive.
Cc1ccc(NC(=O)Cn2cnc3c(oc4nc5c(cc43)COC(C)(C)C5)c2=O)cc1 was read as TDP1 cell noCPT inconclusive, HT1080-NT tox 16%, HT1080 IDH1KD tx 14%, TDP1 cell CPT inconclusive and IL1B secr inh 10.
For CCOc1cc(/C=C2\C(=O)N(CCC#N)N=C2C)ccc1OCC(N)=O the results were TDP1 cell noCPT -5%, HT1080-NT tox -5%, HT1080 IDH1KD tx -16%, TDP1 cell CPT -24% and IL1B secr inh 9.
For CCO[C@@H]1OC(C(=O)NCc2nc3ccccc3[nH]2)=C[C@H](c2cn(C(C)=O)c3ccccc23)[C@H]1CCCO the results were TDP1 cell noCPT 16µM*, HT1080-NT tox -10%, HT1080 IDH1KD tx -9%, TDP1 cell CPT inconclusive and IL1B secr inh inconclusive.
Screening COc1ccc([C@H]2CC(=O)C=C(c3ccc(SC)cc3)C2)cc1OC returned TDP1 cell noCPT 15µM*, HT1080-NT tox 6%, HT1080 IDH1KD tx 5%, TDP1 cell CPT 9.2µM* and IL1B secr inh -13.
Screening COc1cccc(C(=O)Nc2cc(NC(=O)c3cccs3)ccc2C)c1OC returned TDP1 cell noCPT inconclusive, HT1080-NT tox 4%, HT1080 IDH1KD tx 1%, TDP1 cell CPT inconclusive and IL1B secr inh -15.
Cc1ccc(CNC(=O)c2cc(S(=O)(=O)N3CCCCC3)cn2C)cc1 was read as TDP1 cell noCPT 21µM* and TDP1 cell CPT inconclusive.
For Cc1ccc(S(=O)(=O)N2CCC(C(=O)N3CCN(Cc4ccccc4)CC3)CC2)cc1 the results were TDP1 cell noCPT inconclusive, HT1080-NT tox -2%, HT1080 IDH1KD tx -1%, TDP1 cell CPT 21µM* and IL1B secr inh 7.
Screening O=C(CSc1ccc(-c2ccc(Br)cc2)nn1)NC1CCCC1 returned TDP1 cell noCPT inconclusive, HT1080-NT tox 3%, HT1080 IDH1KD tx 0%, TDP1 cell CPT -3% and IL1B secr inh 0.
Screening COc1ccccc1NC(=O)C1=C(C)Nc2ncnn2C1c1ccc[nH]1 (centres undefined) returned TDP1 cell noCPT 8% and TDP1 cell CPT 1%.
`COc1cc(OC)cc(-c2c(-c3cccs3)c3cc(-c4ccc(OC)c(OC)c4)ccc3n2C)c1` gave TDP1 cell noCPT inconclusive, HT1080-NT tox inconclusive, HT1080 IDH1KD tx 1%, TDP1 cell CPT 9.2µM* and IL1B secr inh -17.
`COc1ccc(N2CCN(C(=O)CCCn3c(=O)[nH]c4ccsc4c3=O)CC2)cc1` gave TDP1 cell noCPT -13%, HT1080-NT tox 13%, HT1080 IDH1KD tx 8%, TDP1 cell CPT -22% and IL1B secr inh -2.
COc1ccccc1N1CCN(C(=S)Nc2ccc(S(=O)(=O)N3CCOCC3)cc2)CC1 was read as TDP1 cell noCPT 15µM*, HT1080-NT tox -19%, HT1080 IDH1KD tx inconclusive, TDP1 cell CPT 18µM* and IL1B secr inh inconclusive.
For Cc1cccc(Cn2c(C(C)(C)C)cc3cccnc32)c1 the results were TDP1 cell noCPT 21µM*, HT1080-NT tox inconclusive, HT1080 IDH1KD tx inconclusive, TDP1 cell CPT inconclusive and IL1B secr inh -23.
Screening O=S(=O)(c1ccccc1)N1CCN(S(=O)(=O)N2CCCCCC2)CC1 returned TDP1 cell noCPT -16%, HT1080-NT tox -4%, HT1080 IDH1KD tx -14%, TDP1 cell CPT 5% and IL1B secr inh 14.
For CSc1nc(N)nc2c1ncn2CC(=O)N[C@H](CO)Cc1c[nH]c2ccccc12 the results were TDP1 cell noCPT inconclusive, HT1080-NT tox 0%, HT1080 IDH1KD tx 3%, TDP1 cell CPT -22% and IL1B secr inh 23.
Screening CCN1CCN(CCNC(=O)c2ccc(/C=C3\Sc4ccccc4N(Cc4ccccc4F)C3=O)cc2)CC1 returned TDP1 cell noCPT inconclusive, HT1080-NT tox 16µM*, HT1080 IDH1KD tx 21µM*, TDP1 cell CPT inconclusive and IL1B secr inh 30.
CSC1=NC2(CCN(C(=O)NC3CCCCC3)CC2)N=C1c1ccc(C)c(C)c1 was read as TDP1 cell noCPT -3% and TDP1 cell CPT -9%.
